One test has as its target Solute carrier family 2, facilitated glucose transporter member 1 (Homo sapiens) (UniProt P11166). Description: ST_JUDE_LEISH: Cytotoxicity at 2uM final concentration against transgenic Leishmania Mexicana promastigotes LmGLUT1 that are glucose transport deficient and complemented with the human glucose transporter GLUT1. Activity is measured by DNA content using SYBR green in vitro. The format is functional.
Solute carrier family 2, facilitated glucose transporter member 1 (Homo sapiens), sequence (P11166 whole entry): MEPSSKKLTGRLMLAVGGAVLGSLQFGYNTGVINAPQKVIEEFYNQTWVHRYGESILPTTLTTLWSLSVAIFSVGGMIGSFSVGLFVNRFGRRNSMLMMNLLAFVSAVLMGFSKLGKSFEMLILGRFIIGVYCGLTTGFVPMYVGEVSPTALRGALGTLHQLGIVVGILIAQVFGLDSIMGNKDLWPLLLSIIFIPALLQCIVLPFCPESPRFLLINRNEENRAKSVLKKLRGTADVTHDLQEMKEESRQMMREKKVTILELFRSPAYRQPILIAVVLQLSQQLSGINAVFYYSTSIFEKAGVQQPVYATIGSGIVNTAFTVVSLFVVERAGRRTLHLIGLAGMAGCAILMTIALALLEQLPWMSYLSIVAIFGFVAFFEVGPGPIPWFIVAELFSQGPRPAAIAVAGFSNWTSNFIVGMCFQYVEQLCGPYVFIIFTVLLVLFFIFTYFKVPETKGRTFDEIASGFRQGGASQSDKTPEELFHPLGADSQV
In general, inhibition refers to the drop in the measured response relative to a control, in per cent. Consider `CCn1cc2c3c(cc(C(=O)N[C@@H](Cc4ccccc4)[C@H](O)CNCc4cccc(OC)c4)cc31)N(C)S(=O)(=O)CC2`, for which the inhibition was 1.89%.

With `N#Cc1cccc(-c2ccc(C(=O)Nc3ccc4c(c3)CCN(C3CCC3)CC4)cn2)c1`, the inhibition is 7.62%.

`Cc1ccc(C(=O)Nc2ccc(C)c(OC3CCN(CCC(C)C)C3)c2)cc1` (stereo not given): the inhibition amounted to 8.1%.

`O=C(Nc1cccc(C(F)(F)F)c1)Nc1cc(F)c(F)cc1Cl`: the inhibition is 1.86%.

As to `O=S(=O)(Nc1cc2c(cc1OCCCN1CCCCC1)CCNCC2)c1ccc(-c2ccc(Cl)cc2)cc1`, the inhibition turned out to be 1.29%.

Take `CC(=O)c1cccc2c(NC(=O)Nc3ccc4nccc(N5CCN(C)CC5)c4c3)cccc12`: the inhibition worked out at 7.67%.

As to `CCN(CC)CCCCNc1cc(-c2[nH]c(C(C)(C)C)nc2-c2ccc3cc(OC)ccc3c2)ccn1`, the inhibition stood at 4.69%.

`Cc1ccc(-c2ccc(Cl)cc2Oc2cnc(N)nc2N)o1`: the inhibition is 1.95%.

Turning to `O=C(NCCCCCN1CCC(c2c[nH]c3ccccc23)CC1)Nc1ccc(I)cc1`, the inhibition amounted to 11%.

For the compound `CC(=O)N(C)c1cccc(C(=O)Nc2cccc(-c3cccc(-c4nc5cc(C(F)(F)F)ccc5[nH]4)c3)c2)c1`, the inhibition is 12.3%.

In the case of `O=C(Nc1ccc(Cn2ncc(N3CCCNCC3)c(Cl)c2=O)cc1)Nc1cccc(SC(F)(F)F)c1`, the inhibition amounted to 0.84%.

For the compound `CCc1ccc(-c2cnc(N)c3cc(-c4ccnc(N)n4)ccc23)cc1`, the inhibition was -0.81%.

On to `Cc1cc(-c2nc3cncc(-c4cccc(CN5CCCC5Cc5cccnc5)c4)c3n2C)nn1C` (stereo not given), for which the inhibition is -1.04%.

Turning to `COc1ccccc1C1CCN(C2CCC(NC(=O)/C=C/c3cc(C(F)(F)F)cc(C(F)(F)F)c3)CC2)CC1` (stereo not given), the inhibition is -3.08%.

Take `COc1ccc(-c2ncnc(C(F)(F)F)c2-c2ccc(Cl)cc2)c(O)c1`: the inhibition stood at 3.19%.

For `N#Cc1cccc(C(=O)Nc2cccc(-c3ccc(C(=O)NCCCN4CCOCC4)cc3)c2)c1`, the inhibition was 6.85%.

Take `CN(C)CCOc1cc(NC(=O)/C=C/c2cccc3ccccc23)ccc1I`: the inhibition is 10.4%.

In the case of `Cn1c(N)c(C(=O)CSc2ncc(-c3ccc(F)cc3)n2Cc2ccccc2)c(=O)n(C)c1=O`, the inhibition was 2.53%.

In the case of `COCCn1ccc2c3c(N)nc(N)nc3ccc21`, the inhibition was found to be 0.38%.

As for `CCN(CC)CCN(Cc1ccc(-c2ccc(C(F)(F)F)cc2)cc1)C(=O)Cn1c(CCc2cccc(F)c2F)c(C)c(=O)c2ccccc21`, the inhibition was determined as 1.84%.

On to `Cc1cc2nc(N=C3NC4(c5ccccn5)NC(=Nc5nc6cc(C)c(C)cc6[nH]5)NC4(c4ccccn4)N3)[nH]c2cc1C` (stereo not given), for which the inhibition is 2.01%.

Take `NC(=O)COc1c(C2CCN(CCN3CCC(CNC(=O)c4ccc(-c5ccc(C(F)(F)F)cc5)cc4)CC3)CC2)ccc2c1CCCC2`: the inhibition is 4.85%.

Regarding `COc1ccc(NC(=O)NC2CCN(c3ccnc4ccccc34)C2)cc1` (stereo not given), the inhibition stood at 0.52%.

Regarding `CCC1=C(CC2NCCc3cc(OC)c(OC)cc32)CC2c3cc(OC)c(OC)cc3CCN2C1` (stereo not given), the inhibition is 87.8%.

For the compound `CCCCNC(=O)C1CCCN(C(=O)c2ccc(O)c(-c3ccc(Cl)c(Cl)c3)c2)C1` (stereo not given), the inhibition came to 1.28%.

With `CCc1cc(OC)ccc1C1CCN(CCCCNC(=O)c2ccc(NC(=O)c3ccc(Cl)cc3)cc2)CC1`, the inhibition was determined as 3.47%.

Take `Cc1onc(-c2c(Cl)cccc2Cl)c1C(=O)N1CCc2cc3nccc(N4CCN5CCC[C@H]5C4)c3cc21`: the inhibition is 3.46%.

Turning to `Cn1c2ccccc2c2c3ccccc3c(CNC(CO)(CO)CO)cc21`, the inhibition came to 13.8%.

For `Cc1cccc(OC(C)C(=O)Nc2cc(C(F)(F)F)ccc2N2CCOCC2)c1` (stereo not given), the inhibition is 2.38%.

With `CCN(CCCN1CCCCC1)c1cc(C)nc(Nc2cccc(C(F)(F)F)c2C)n1`, the inhibition is -0.36%.

As for `Cc1cc(=NN=Cc2ccc(F)cc2)c2cc(C(F)(F)F)ccc2[nH]1`, the inhibition is 2.35%.

Take `Cc1cc(C(=O)Nc2ccc(-c3ccccc3)cc2)no1`: the inhibition worked out at 2.6%.

Take `CC(C)N(C(=O)CSc1nc2cc(Cl)ccc2c(=O)n1Cc1ccccc1)C(C)C`: the inhibition amounted to 0.98%.

In the case of `COCCn1c(-c2cccc(Cl)c2)nn(-c2ccc([N+](=O)[O-])cc2Cl)c1=S`, the inhibition stood at 4.03%.

Consider `Cc1cc(N2CCCCC2)nc2ccc(NC(=O)c3cccc([N+](=O)[O-])c3)cc12`, for which the inhibition turned out to be 4.97%.

`CC(=O)c1c[nH]c(C(=O)Nc2ccc(-c3cn4ccccc4n3)cc2)c1`: the inhibition came to 11.8%.

As to `CCCN1CCC=C(c2cccc(Nc3nccc(Nc4cc(OC)ccc4C)n3)c2)C1`, the inhibition is 11.2%.

As to `CCN(CC)CCN(Cc1ccc(-c2ccc(C(F)(F)F)cc2)cc1)C(=O)Cn1c(CCc2cccc(F)c2F)nc(=O)c2ccc(C(F)(F)F)cc21`, the inhibition stood at 1.5%.

For the compound `CCOC(=O)c1ccc(NC(=O)Nc2cccc(-c3cccc(-c4nc5ccccc5[nH]4)c3)c2)cc1`, the inhibition stood at 10.4%.

In the case of `COc1ccc(S(=O)(=O)Nc2cc(C)cc(Br)c2OC)cc1N1CCN(C(=O)C(Cl)(Cl)Cl)CC1`, the inhibition was 0.75%.

The target of another test is Hexose transporter 1 (Plasmodium falciparum) (UniProt O97467). The test is described as follows: ST_JUDE_LEISH: Cytotoxicity at 2uM final concentration against transgenic Leishmania Mexicana promastigotes LmPfHT that are glucose transport deficient and complemented with the Plasmodium falciparum hexose transporter. Activity is measured by DNA content using SYBR green in vitro. The test is classed as functional.
For `CCn1cc2c3c(cc(C(=O)N[C@@H](Cc4ccccc4)[C@H](O)CNCc4cccc(OC)c4)cc31)N(C)S(=O)(=O)CC2`, the inhibition stood at 3.02%.

As to `N#Cc1cccc(-c2ccc(C(=O)Nc3ccc4c(c3)CCN(C3CCC3)CC4)cn2)c1`, the inhibition turned out to be 4.8%.

Regarding `Cc1ccc(C(=O)Nc2ccc(C)c(OC3CCN(CCC(C)C)C3)c2)cc1` (stereo not given), the inhibition is 8.98%.

`O=C(Nc1cccc(C(F)(F)F)c1)Nc1cc(F)c(F)cc1Cl`: the inhibition came out at 1.72%.

For the compound `O=S(=O)(Nc1cc2c(cc1OCCCN1CCCCC1)CCNCC2)c1ccc(-c2ccc(Cl)cc2)cc1`, the inhibition is -0.13%.

Regarding `CC(=O)c1cccc2c(NC(=O)Nc3ccc4nccc(N5CCN(C)CC5)c4c3)cccc12`, the inhibition was 6.04%.

Turning to `CCN(CC)CCCCNc1cc(-c2[nH]c(C(C)(C)C)nc2-c2ccc3cc(OC)ccc3c2)ccn1`, the inhibition turned out to be 4.79%.

For `Cc1ccc(-c2ccc(Cl)cc2Oc2cnc(N)nc2N)o1`, the inhibition turned out to be 2.44%.

`O=C(NCCCCCN1CCC(c2c[nH]c3ccccc23)CC1)Nc1ccc(I)cc1`: the inhibition was determined as 5.79%.

With `CC(=O)N(C)c1cccc(C(=O)Nc2cccc(-c3cccc(-c4nc5cc(C(F)(F)F)ccc5[nH]4)c3)c2)c1`, the inhibition was found to be 12%.

In the case of `O=C(Nc1ccc(Cn2ncc(N3CCCNCC3)c(Cl)c2=O)cc1)Nc1cccc(SC(F)(F)F)c1`, the inhibition came to 1.25%.

For `CCc1ccc(-c2cnc(N)c3cc(-c4ccnc(N)n4)ccc23)cc1`, the inhibition was -4.63%.

For `Cc1cc(-c2nc3cncc(-c4cccc(CN5CCCC5Cc5cccnc5)c4)c3n2C)nn1C` (stereo not given), the inhibition is -2.01%.

`COc1ccccc1C1CCN(C2CCC(NC(=O)/C=C/c3cc(C(F)(F)F)cc(C(F)(F)F)c3)CC2)CC1` (stereo not given): the inhibition was -0.91%.

With `COc1ccc(-c2ncnc(C(F)(F)F)c2-c2ccc(Cl)cc2)c(O)c1`, the inhibition was 3.07%.

Consider `N#Cc1cccc(C(=O)Nc2cccc(-c3ccc(C(=O)NCCCN4CCOCC4)cc3)c2)c1`, for which the inhibition worked out at 5.61%.

As to `CN(C)CCOc1cc(NC(=O)/C=C/c2cccc3ccccc23)ccc1I`, the inhibition is 8.1%.

For the compound `Cn1c(N)c(C(=O)CSc2ncc(-c3ccc(F)cc3)n2Cc2ccccc2)c(=O)n(C)c1=O`, the inhibition stood at 1.62%.

As for `COCCn1ccc2c3c(N)nc(N)nc3ccc21`, the inhibition worked out at 3.61%.

For the compound `CCN(CC)CCN(Cc1ccc(-c2ccc(C(F)(F)F)cc2)cc1)C(=O)Cn1c(CCc2cccc(F)c2F)c(C)c(=O)c2ccccc21`, the inhibition amounted to 1.5%.

For the compound `Cc1cc2nc(N=C3NC4(c5ccccn5)NC(=Nc5nc6cc(C)c(C)cc6[nH]5)NC4(c4ccccn4)N3)[nH]c2cc1C` (stereo not given), the inhibition is -0.16%.

`NC(=O)COc1c(C2CCN(CCN3CCC(CNC(=O)c4ccc(-c5ccc(C(F)(F)F)cc5)cc4)CC3)CC2)ccc2c1CCCC2`: the inhibition worked out at 4.29%.

Regarding `COc1ccc(NC(=O)NC2CCN(c3ccnc4ccccc34)C2)cc1` (stereo not given), the inhibition turned out to be 0.7%.

On to `CCC1=C(CC2NCCc3cc(OC)c(OC)cc32)CC2c3cc(OC)c(OC)cc3CCN2C1` (stereo not given), for which the inhibition amounted to 92.4%.

Consider `CCCCNC(=O)C1CCCN(C(=O)c2ccc(O)c(-c3ccc(Cl)c(Cl)c3)c2)C1` (stereo not given), for which the inhibition was 1.16%.

As to `CCc1cc(OC)ccc1C1CCN(CCCCNC(=O)c2ccc(NC(=O)c3ccc(Cl)cc3)cc2)CC1`, the inhibition came out at 5.73%.

As to `Cc1onc(-c2c(Cl)cccc2Cl)c1C(=O)N1CCc2cc3nccc(N4CCN5CCC[C@H]5C4)c3cc21`, the inhibition is 4.46%.

`Cn1c2ccccc2c2c3ccccc3c(CNC(CO)(CO)CO)cc21`: the inhibition is 12.7%.

`Cc1cccc(OC(C)C(=O)Nc2cc(C(F)(F)F)ccc2N2CCOCC2)c1` (stereo not given): the inhibition was 3.02%.

For `CCN(CCCN1CCCCC1)c1cc(C)nc(Nc2cccc(C(F)(F)F)c2C)n1`, the inhibition worked out at 1.74%.

`Cc1cc(=NN=Cc2ccc(F)cc2)c2cc(C(F)(F)F)ccc2[nH]1`: the inhibition came to 2.57%.

Turning to `Cc1cc(C(=O)Nc2ccc(-c3ccccc3)cc2)no1`, the inhibition is 0.53%.

On to `CC(C)N(C(=O)CSc1nc2cc(Cl)ccc2c(=O)n1Cc1ccccc1)C(C)C`, for which the inhibition is 2.14%.

As to `COCCn1c(-c2cccc(Cl)c2)nn(-c2ccc([N+](=O)[O-])cc2Cl)c1=S`, the inhibition was determined as 6.65%.

`Cc1cc(N2CCCCC2)nc2ccc(NC(=O)c3cccc([N+](=O)[O-])c3)cc12`: the inhibition came out at 4.4%.

As for `CC(=O)c1c[nH]c(C(=O)Nc2ccc(-c3cn4ccccc4n3)cc2)c1`, the inhibition came out at 10.9%.

On to `CCCN1CCC=C(c2cccc(Nc3nccc(Nc4cc(OC)ccc4C)n3)c2)C1`, for which the inhibition was determined as 11.9%.

As for `CCN(CC)CCN(Cc1ccc(-c2ccc(C(F)(F)F)cc2)cc1)C(=O)Cn1c(CCc2cccc(F)c2F)nc(=O)c2ccc(C(F)(F)F)cc21`, the inhibition came out at 1.49%.

Consider `CCOC(=O)c1ccc(NC(=O)Nc2cccc(-c3cccc(-c4nc5ccccc5[nH]4)c3)c2)cc1`, for which the inhibition amounted to 7.84%.

Take `COc1ccc(S(=O)(=O)Nc2cc(C)cc(Br)c2OC)cc1N1CCN(C(=O)C(Cl)(Cl)Cl)CC1`: the inhibition was found to be 0.79%.

These data come from ChEMBL document CHEMBL3433997, “St. Jude Leishmania screening dataset” (2016).
